Reference: PubChem BioAssay (NCI)
The panel holds about 79,000 compounds, 15% with a hit somewhere; the sample as a whole holds those more often. The source made the active and inactive calls. No stated cut-off is given here; in the data, active means growth inhibition above about 70%; inactive means the rest.

Legend:
[1] = NCI Yeast Anticancer Drug Screen. Data for the wt1 strain (AID 149);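 further: 0% = growth of vehicle-treated wt1 cultures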; settings: S. cerevisiae wt1 strain (SPY 50644) growth inhibition, active compounds read high
In short: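 Readout: yeast growth inhibition, normalised to vehicle controls, in the wt1 strain exposed to test compounds.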

[2] = NCI Yeast Anticancer Drug Screen. Data for the rad50EPP+ strain (AID 151);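 further: 0% = growth of vehicle-treated control cultures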; settings: S. cerevisiae rad50 mutant strain, active compounds read high
In short: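 One strain with a rad50 alteration (rad50EPP+) was compound-treated, its growth then compared to that of vehicle controls.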

[3] = NCI Yeast Anticancer Drug Screen. Data for the mgt1 strain (AID 153); settings: S. cerevisiae mgt1 mutant growth inhibition, active compounds read high
In short: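 After exposure of the mgt1 yeast mutant to compound, growth was measured and reported as inhibition compared with vehicle controls.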

[4] = NCI Yeast Anticancer Drug Screen. Data for the rad50 strain (AID 155);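 further: 0% = growth of vehicle-only cultures of the same strain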; settings: S. cerevisiae rad50 strain growth inhibition, active compounds read high
In short: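 Compounds were tested on a yeast strain with an engineered DNA damage repair alteration; the reported value is growth inhibition normalised to vehicle treatment.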

[5] = NCI Yeast Anticancer Drug Screen. Data for the mec2-1 strain (AID 157); settings: S. cerevisiae mec2-1 strain, active compounds read high
In short: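 Test agents were screened against the mec2-1 yeast strain, with defined DNA repair or cell cycle alteration. Growth was scored as inhibition against vehicle-only controls.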

[6] = NCI Yeast Anticancer Drug Screen. Data for the rad14 strain (AID 159);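 further: 0% = growth of vehicle-treated control cultures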; settings: S. cerevisiae rad14 strain growth inhibition, active compounds read high
In short: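 Compound-treated yeast with a defined DNA-repair lesion; growth inhibition normalised to vehicle-treated cultures.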

[7] = NCI Yeast Anticancer Drug Screen. Data for the sgs1 mgt1 strain (AID 161);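 further: 0% = growth of cultures given vehicle only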; settings: S. cerevisiae sgs1 mgt1 strain, active compounds read high
In short: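 Mutant yeast exposed to compound; growth scored against vehicle-only wells.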

[8] = NCI Yeast Anticancer Drug Screen. Data for the CLN2oe strain (AID 163);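 further: 0% = growth of vehicle-only control cultures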; settings: S. cerevisiae CLN2oe strain, active compounds read high
In short: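 Here, growth inhibition in a cell-cycle-altered yeast strain after compound exposure was quantified against vehicle control growth.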

[9] = NCI Yeast Anticancer Drug Screen. Data for the cln2 rad14 strain (AID 165);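 further: 0% = growth equal to vehicle treated cultures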; settings: S. cerevisiae cln2 rad14 strain, active compounds read high
In short: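 Growth of compound-exposed yeast (cln2 rad14 genotype) measured and expressed as inhibition relative to vehicle.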

[10] = NCI Yeast Anticancer Drug Screen. Data for the bub3 strain (AID 167); settings: S. cerevisiae bub3 mutant strain, active compounds read high
In short: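 Growth of a checkpoint-deficient yeast mutant is measured after compound exposure. Values represent inhibition relative to vehicle.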

[11] = NCI Yeast Anticancer Drug Screen. Data for the wt2 strain (AID 169);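 further: 0% = growth of vehicle-treated yeast cultures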; settings: S. cerevisiae wt2 strain growth inhibition, active compounds read high
In short: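 Genetically defined yeast strains from a DNA-repair/cell-cycle panel were used. Compound-exposed yeast growth was measured, and the inhibition was calculated relative to vehicle treatment.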

[12] = NCI Yeast Anticancer Drug Screen. Data for the mlh1 strain (AID 171);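 further: 0% = growth of vehicle-treated control cultures of the same strain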; settings: S. cerevisiae mlh1 strain growth inhibition, active compounds read high
In short: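 Here the genetically defined yeast mutant is grown with each compound, and the extent to which its growth falls below that of vehicle-exposed cells is reported.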

[13] = NCI Yeast Anticancer Drug Screen. Data for the sgs1 strain (AID 173);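 further: 0% = growth of vehicle-only control cultures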; settings: S. cerevisiae sgs1 mutant, active compounds read high
In short: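 Relative growth inhibition, referenced to vehicle, was determined in a yeast strain with a defined alteration affecting DNA damage repair or cell cycle control after compound exposure.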

[14] = NCI Yeast Anticancer Drug Screen. Data for the mlh1 rad18 strain (AID 175); settings: S. cerevisiae mlh1 rad18 strain growth inhibition, active compounds read high
In short: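 In this whole-cell yeast screen, a strain with altered DNA damage repair is challenged with compound, and its growth is measured against matched vehicle-treated controls.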

[15] = NCI Yeast Anticancer Drug Screen. Data for the rad18 strain (AID 177); settings: S. cerevisiae rad18 mutant growth inhibition, active compounds read high
In short: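 Screen uses a yeast strain with a defined lesion in DNA damage repair; compound effect is read as loss of growth compared to untreated vehicle cultures.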

[16] = at 5.0 µM (retest, dose inferred, filed as 0.5)
[17] = at 50.0 µM (retest, dose inferred, filed as 5.0)

Measured: growth inhibition

Nc1nc(N)c2cc(Sc3ccc4ccccc4c3)ccc2n1
inactive: [1]; at 1.2 µM 1% | [1]; at 3.7 µM 10% | [1]; at 11.0 µM 44% | [2]; at 1.2 µM 17% | [2]; at 3.7 µM 31% | [2]; at 11.0 µM 31% | [2]; at 33.0 µM 65% | [2]; at 100.0 µM 63% | [3]; at 1.2 µM -23% | [3]; at 3.7 µM 12% | [4]; at 1.2 µM -8% | [4]; at 3.7 µM 43% | [4]; [16] 55% | [5]; at 1.2 µM -13% | [5]; at 3.7 µM 61% | [6]; at 1.2 µM -13% | [6]; at 3.7 µM -2% | [6]; at 11.0 µM 69% | [7]; [16] 62% | [8]; at 1.2 µM 2% | [8]; at 3.7 µM 9% | [8]; at 11.0 µM 50% | [9]; [16] 10% | [10]; at 1.2 µM -21% | [10]; at 3.7 µM -4% | [10]; [16] 30% | [11]; at 1.2 µM -18% | [11]; at 3.7 µM 25% | [11]; at 11.0 µM 69% | [12]; at 1.2 µM -11% | [12]; at 3.7 µM 22% | [13]; at 1.2 µM 3% | [13]; at 3.7 µM 38% | [14]; [16] 60% | [15]; at 1.2 µM -6% | [15]; at 3.7 µM 27%
active: [1]; at 33.0 µM 86% | [1]; at 100.0 µM 89% | [3]; at 11.0 µM 74% | [3]; at 33.0 µM 93% | [3]; at 100.0 µM 94% | [4]; at 11.0 µM 90% | [4]; at 33.0 µM 95% | [4]; [17] 98% | [4]; at 50.0 µM 88.1% | [4]; at 100.0 µM 92% | [5]; [16] 79% | [5]; at 11.0 µM 94% | [5]; at 33.0 µM 95% | [5]; [17] 99% | [5]; at 50.0 µM 91.3% | [5]; at 100.0 µM 95% | [6]; at 33.0 µM 96% | [6]; at 100.0 µM 94% | [7]; [17] 97% | [7]; at 50.0 µM 89% | [8]; at 33.0 µM 85% | [8]; at 100.0 µM 89% | [9]; [17] 85% | [9]; at 50.0 µM 86.7% | [10]; at 11.0 µM 74% | [10]; at 33.0 µM 94% | [10]; [17] 97% | [10]; at 50.0 µM 85.8% | [10]; at 100.0 µM 93% | [11]; at 33.0 µM 87% | [11]; at 100.0 µM 92% | [12]; at 11.0 µM 79% | [12]; at 33.0 µM 95% | [12]; at 100.0 µM 93% | [13]; at 11.0 µM 80% | [13]; at 33.0 µM 94% | [13]; at 100.0 µM 91% | [14]; [17] 96% | [14]; at 50.0 µM 83.8% | [15]; at 11.0 µM 78% | [15]; at 33.0 µM 93% | [15]; at 100.0 µM 93%

S=c1[nH]c2c(Cl)c(Cl)c(Cl)c(Cl)c2[nH]1
active: [1]; at 33.0 µM 98% | [1]; at 100.0 µM 96% | [2]; at 11.0 µM 81% | [2]; at 33.0 µM 96% | [2]; at 100.0 µM 95% | [4]; at 33.0 µM 98% | [4]; [17] 92% | [4]; at 50.0 µM 90% | [4]; at 100.0 µM 96% | [5]; at 33.0 µM 98% | [5]; [17] 98% | [5]; at 50.0 µM 91% | [5]; at 100.0 µM 96% | [6]; at 33.0 µM 99% | [6]; at 100.0 µM 96% | [7]; [17] 97% | [8]; at 33.0 µM 97% | [8]; at 100.0 µM 95% | [9]; [17] 95% | [10]; at 33.0 µM 98% | [10]; [17] 95% | [10]; at 100.0 µM 95% | [11]; at 33.0 µM 96% | [11]; at 100.0 µM 96% | [12]; at 11.0 µM 75% | [12]; at 33.0 µM 98% | [12]; at 100.0 µM 94% | [13]; at 33.0 µM 97% | [13]; at 100.0 µM 96% | [14]; [17] 95% | [14]; at 50.0 µM 90.5% | [15]; at 33.0 µM 97% | [15]; at 100.0 µM 95%
inactive: [1]; at 1.2 µM 16% | [1]; at 3.7 µM -4% | [1]; at 11.0 µM 33% | [2]; at 1.2 µM 13% | [2]; at 3.7 µM 20% | [4]; at 1.2 µM -5% | [4]; at 3.7 µM -2% | [4]; [16] 33% | [4]; at 11.0 µM 59% | [5]; at 1.2 µM -28% | [5]; at 3.7 µM -11% | [5]; [16] 44% | [5]; at 11.0 µM 48% | [6]; at 1.2 µM -11% | [6]; at 3.7 µM 4% | [6]; at 11.0 µM 50% | [7]; [16] -10% | [8]; at 1.2 µM 9% | [8]; at 3.7 µM 3% | [8]; at 11.0 µM 48% | [9]; [16] 61% | [10]; at 1.2 µM -5% | [10]; at 3.7 µM 4% | [10]; [16] 44% | [10]; at 11.0 µM 66% | [11]; at 1.2 µM -12% | [11]; at 3.7 µM -3% | [11]; at 11.0 µM 24% | [12]; at 1.2 µM 2% | [12]; at 3.7 µM 22% | [13]; at 1.2 µM -3% | [13]; at 3.7 µM 10% | [13]; at 11.0 µM 54% | [14]; [16] 26% | [15]; at 1.2 µM 5% | [15]; at 3.7 µM 12% | [15]; at 11.0 µM 42%
